# From PubChem
# MARV entry inh = inhibitors of Marburg virus binding or cell entry; Marburg virus pseudotyped entry inhibition, cell reporter; Potency, µM (doses to about 37.8 µM), for inactives: at the highest dose activity change, negative = inhibition, most hits filed as inhibitors; hit rate 1.8% among 300,000; calls by dose curve; tested in HEK293 cells; note: potency is the fitted concentration of half-maximal effect
# Pf growth 96h = P. falciparum growth inhibition at 96 hours | P. falciparum luciferase reporter growth, 96 h | Potency, µM (series often up to 28.7 µM), without a hit: at the highest dose activity change, negative = inhibition, most hits filed as inhibitors | hit rate 6.9% among 320,000; note: potency is the fitted concentration of half-maximal effect
#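 Plates of compound plus infected erythrocytes (2% hematocrit, 0.05% parasitemia final) incubate 96 hours, 37 C, 5% CO2. Detection reagent added; reduced luminescence from the parasites' luciferase reporter flags inhibition.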
# HCMV antiviral = human cytomegalovirus inhibition; hit rate 4.5% among 410,000; HFF cells, HCMV-luciferase reporter, 72 h; hits give low values; activity change, negative = inhibition, % at 57.5 µM; AID 1259415; in the data active = activity change below about -60%; inconclusive = no clear call, values can overlap the other calls; inactive = above about -39%
#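 Two-dose cell screen: HFF monolayers treated with compounds and infected with luciferase-expressing HCMV at 1 PFU/cell, 72 h at 37C, then lysed for luciferase measurement.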
# Lassa entry inh = inhibitors of Lassa virus binding or cell entry; hit rate 1.2% among 300,000; Lassa virus pseudotype entry inhibition, cell reporter; Potency, µM (titrated, usually from 37.9 µM), for the others: at the top dose activity change, negative = inhibition, hits mostly inhibitors; calls by dose curve; tested in HEK293 cells; note: potency is the fitted concentration of half-maximal effect; nearly all actives have a fitted effect of over 50% in size
# Pf growth 48h = P. falciparum growth inhibition at 48 hours (one generation). Potency, µM (doses to about 28.7 µM), for the others: at the highest dose activity change, negative = inhibition, most hits filed as inhibitors. hit rate 5.9% among 310,000. P. falciparum luciferase growth in erythrocytes, 48 h. AID 504832; note: potency is the fitted concentration of half-maximal effect
#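 Parasite viability was followed by luminescence of a genomically integrated firefly luciferase. Cultures held 0.1% parasitemia at 2% hematocrit (final), incubated under 5% CO2 at 37 C.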
# HCV inh = blocks hepatitis C virus; hit rate 3.4% among 340,000; AID 651820; Huh7.5.1 HCVcc-Cre infection, luciferase reporter, 44 h; Potency, µM (series often up to 41.8 µM), inactives show top-dose activity change, negative = inhibition, most hits filed as inhibitors; note: potency is the fitted concentration of half-maximal effect
#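 Compounds are dispensed onto cells plated 4 h earlier at 1,000 per well, with HCVcc-Cre virus (about 0.5 moi) added next. Following 44 h of culture, luminescent signal is measured for 15 sec after 15 min with substrate at room temperature.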
# * marks the source's active call; other numbers are inactive results; ? = inconclusive; · = no result shown; [ ] = dose if it differs, or a comment. In the library only some 14% were active in any assay of this set; here they are far more common. Unless noted, calls come from the whole dose curve; as a rule, active = well fitted inhibition curve with a large enough effect; inconclusive = small, poorly fitted or top-dose-only effect, or another doubt; inactive = no such curve, though single readings can be large or run the other way. % is set by controls: 0 for no effect and ±100 for the full control effect.
SMILES,MARV entry inh,Pf growth 96h,HCMV antiviral,Lassa entry inh,Pf growth 48h,HCV inh
C=CCN1C(=O)CSC1=Nc1cccc(O)c1,12%,·,7,-10%,6%,17%
COc1ccc(CNC(=O)CNC(=O)c2ccc(Br)o2)cc1OC,0%[46.1 µM],14%,17,2%[46.1 µM],7%,8%
Cc1ccc(CNc2nc(-c3cccnc3)nc3ccccc23)cc1,?,?,-12,?,6.6µM*,?
CCCn1c2ccc(F)cc2c2nnc(NN)nc21,·,1%,-24,·,?,?
CCN(C(=O)CCS(=O)(=O)c1cc2[nH]c(=O)c(=O)[nH]c2cc1C)c1ccccc1,·,·,0,20%[46.1 µM],·,·
Fc1ccccc1N1CCN(C(c2ccccn2)c2nnnn2C2CCCCC2)CC1 (centres undefined),?,-6%,-16,-8%,10µM*,5%
O=S(=O)(NCCOc1ccccc1Cl)c1ccc2oc3ccccc3c2c1,-15%,·,34,-25%,·,-22%
CCN(CC)C(=O)Cn1nnc2sc(-c3ccccc3)cc2c1=O,2%[46.1 µM],·,2,15%[46.1 µM],·,·
COc1ccc(N2CCN(Cc3cc(=O)oc4ccc(C)cc34)CC2)cc1,4%,?,28,-23%,·,5%
CCOc1ccc2oc(=O)cc(CN3CCN(C(=O)c4ccc(OC)c(OC)c4)CC3)c2c1,?,·,1,-1%[46.1 µM],·,·
CCCCNc1c(-c2ccc(OC)c(SC3CCCCC3)c2)nc2cc(C)ccn12,·,?,-19,·,9.3µM*,4µM*
CCOC(=O)C1CCN(C(=O)C2CCN(C3=NS(=O)(=O)C(c4ccc(C)cc4)=C3CC)CC2)CC1,-2%[46.1 µM],·,-1,·,·,·
COc1ccc(C2=NNC(c3cc(Cl)cc4c3OCOC4)C2)c(O)c1 (centres undefined),·,2%,·,·,8.3µM*,·
O=C(NC1CCCCC1)C(c1cccs1)N(C(=O)Cc1c[nH]c2ccccc12)c1ccc(F)cc1 (centres undefined),7%,?,-30,-2%,1%,16%
Nc1ncnc2c1ncn2C1O[C@H](CO)[C@@H](O)[C@@H]1O (some centres undefined),·,44%,35,·,-20%,-27%
COCCn1c(SCC(=O)c2cccc(OC)c2)nnc1-c1ccco1,?,13µM*,-21,5%,13%,8%
CN(C)c1ncnc2sc(-c3ccccc3)cc12,?,39%,37,0%[46.1 µM],134%,11µM*
O=C(Nc1ccc(Nc2ccncc2)cc1)c1ccc(Nc2ccnc3ccc([N+](=O)[O-])cc23)cc1,?,0.093µM*,-8,-4%,0.093µM*,15%
N#CCSc1ccc(S(=O)(=O)N2CCOCC2)cn1,16%[46.1 µM],·,-20,13%[46.1 µM],·,4%
CCn1c(SCC(=O)NC2CCCC2)nnc1-c1ccncc1,?,1%,2,-6%[46.1 µM],6%,6%
CC1(C)Cc2c(cnn2-c2ccccc2)-c2c1c1ccccc1n2CC(O)CCl (centres undefined),?,?,-34,-13%,12µM*,?
Cc1ccc(-c2c(C)n3c4c(=O)n(C)c(=O)n(C)c4nc3n2-c2cccc(O)c2)cc1,10%[46.1 µM],·,-18,?,·,·
CC[C@@]12C(=O)N(c3cccc(Cl)c3)C(=O)N1[C@H](c1ccc(Br)cc1)[C@@H]1C(=O)N(C(C)(C)C)C(=O)[C@@H]12,·,?,3,·,9.3µM*,-13%
CCc1nc(Nc2ccncc2)c2oc3ccccc3c2n1,?,·,-105*,-13%,13µM*,?
CC(=O)C(C(C)=O)c1c(Cl)c(O)c(O)c2c(C(=O)c3ccccc3)coc12,?,2.6µM*,-107*,7.1µM*,·,10µM*
SMILES,MARV entry inh,Pf growth 96h,HCMV antiviral,Lassa entry inh,Pf growth 48h,HCV inh
CCOC(=O)C1CSCCS(=O)(=O)N1Cc1cc(F)ccc1Br (centres undefined),?,·,-24,·,·,·
CCN(CC)C(=O)CSc1nnc(-c2c[nH]c3ccccc23)o1,·,0.47µM*,12,·,?,11%
CC(=O)C1(O)C(C)CC2C3CCC4CC(O)CCC4(C)C3=CCC21C (centres undefined),10%,·,-24,2%,·,12%
COc1cccc(C(c2sc3nc(-c4ccco4)nn3c2O)N2CCN(c3ccccc3F)CC2)c1 (centres undefined),·,·,56,6%[46.1 µM],·,·
O=S(=O)(NCc1nc2cccnc2n1Cc1ccccc1)c1ccc2c(c1)CCCC2,·,·,19,-22%[46.1 µM],·,·
Cc1cccc2sc(N(CCCN(C)C)C(=O)c3ccc(C(=O)c4ccccc4)cc3)nc12,?,-102%,-72*,-29%[46.1 µM],6.6µM*,?
CCOC(=O)N1CCC(NC(=O)c2ccc3c(c2)sc2nc(-c4cccc(OC)c4)cn23)CC1,·,10%,·,·,7.4µM*,?
Nc1nc(-c2ccc([N+](=O)[O-])cc2)cs1,?,42%,-79*,7%,41%,-2%
Cc1cccc(N2CCN(C(=O)c3ccc(S(=O)(=O)N(C)c4ccccc4)cc3)CC2)c1C,?,·,?,4.5µM*,·,?
COc1cc(CNc2nnnn2C)ccc1OCc1ccc(F)cc1Cl,·,20%,-26,·,-13%,-14%
O=C(NCc1cccs1)c1ccc(Cn2c(SCc3cccc(F)c3)nc3cccnc32)cc1,·,·,-70*,?,·,·
CC1CCc2[nH]c3ccc(C(=O)NCCCOC(C)C)cc3c2C1 (centres undefined),·,-11%,-20,·,12%,10µM*
COc1cccc(S(=O)(=O)N(C)C[C@H]2Oc3ncc(Br)cc3C(=O)N([C@@H](C)CO)C[C@@H]2C)c1,·,·,-12,·,·,·
CCn1cc(C(=O)N2CCN(c3cccc(Cl)c3)CC2)c(=O)c2cc(S(=O)(=O)N3CCC(C)CC3)ccc21,?,·,16,-28%[46.1 µM],·,·
O=C(NCCNc1ccc([N+](=O)[O-])cc1)c1cccc(Br)c1,7%,-17%,-20,-1%,-7%,8%
CCN(CC)CCNC(=O)Cn1nc(C)c2c(C)n(-c3ccccc3)nc2c1=O,·,·,4,1%[46.1 µM],·,·
COc1cc(OC)cc(C(=O)NC(C(=O)N2CCc3ccccc3C2)C(C)C)c1 (centres undefined),11µM*,?,-1,?,?,-15%
Nc1c(C(=O)c2ccccc2)sc(Nc2ccc(Cl)c(Cl)c2)c1C(=O)Nc1ccccc1,·,·,-107*,?,·,·
Clc1cccc(Nc2ncnc3ccc(Br)cc23)c1,?,4.1µM*,-62*,-24%,3.7µM*,?
COc1ccc(C/C(N)=N/n2cnnc2)cc1,5%,-6%,?,17%,17%,7%
CCN(Cc1cc(OC)c(OC)c(OC)c1)C(=S)Nc1cccc(SC)c1,-19%,10µM*,-20,-31%,?,?
OCCC1CN(Cc2cccc3nonc23)CCN1C1CCCCC1 (centres undefined),?,15µM*,-1,22%[46.1 µM],-2%,2%
O=C(NCc1ccccn1)c1ccc(Cl)c(S(=O)(=O)N2CCCCCC2)c1,?,10%,22,-12%,?,11µM*
